Laboratory results: PubChem BioAssay (NCI)
About 79,000 compounds went through this panel and 15% of them were active in at least one assay; those are over-represented in the sample as a whole. Values without a mark were called inactive. Active and inactive are the calls of the source. Rule as the data show it: active = growth inhibition above about 70%; inactive = the rest.

Assay: NCI Yeast Anticancer Drug Screen. Data for the mlh1 rad18 strain (AID 175)
Settings: S. cerevisiae mlh1 rad18 strain growth inhibition; at 50.0 µM (retest, dose inferred, filed as 5.0); hits give high values
Outline: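 Growth inhibition of the yeast strain was measured after compound exposure and expressed relative to vehicle-treated controls. The strain carries defined defects in DNA damage repair.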

Question: Which growth inhibition does the source give for CC(=O)NNc1nc(C)c(C(=O)NNC(=O)C(=O)Nc2c(C)cccc2C(C)C)s1 here?
Answer: The growth inhibition was 74% (active).

Question: With COc1cc(C2CC(=O)c3ccccc3O2)ccc1O (configuration not stated) as the compound, how does the growth inhibition read?
Answer: Its growth inhibition is 98% (active).

Question: For CCC1CCC2C3CC=C4CC(OC(C)=O)C(N)CC4(C)C3CCC12C (configuration not stated), which growth inhibition is on record?
Answer: Its growth inhibition is 94% (active).

Question: For COc1ccccc1C1c2cc3c(cc2OC(N2CCOCC2)C1C)OCO3 (configuration not stated), which growth inhibition is on record?
Answer: The growth inhibition was 32%.

Question: For O=C1C=C/C(=C(/c2ccc(O)c(O)c2)c2ccccc2S(=O)(=O)O)C=C1O, which growth inhibition is on record?
Answer: The growth inhibition was 4%.

Question: Which growth inhibition does the source give for N#CSC#Cc1ccc(C#CSC#N)cc1 here?
Answer: Its growth inhibition is 98% (active).

Question: Which growth inhibition does the source give for Cc1c2ccccc2c(CCl)c2ccc3ccccc3c12 here?
Answer: Its growth inhibition is 99% (active).

Question: With Oc1ccc(C(=C(Br)c2ccccc2)c2ccc(O)cc2)cc1 as the compound, how does the growth inhibition read?
Answer: The growth inhibition was 99% (active).

Question: For Clc1ccc(/C=N/Nc2c3ccccc3nc3ccccc23)c(Cl)c1, which growth inhibition is on record?
Answer: The growth inhibition was 87% (active).

Question: With CCCC#CCCOC(=O)c1cc([N+](=O)[O-])cc([N+](=O)[O-])c1 as the compound, how does the growth inhibition read?
Answer: Its growth inhibition is 98% (active).

Question: For CCOc1ccc2c(c1)n([O-])c1ccccc1[n+]2=O, which growth inhibition is on record?
Answer: The growth inhibition was 98% (active).

Question: Which growth inhibition does the source give for COc1ccc(/C(Cl)=C(\c2ccc(OCCN(C)C)cc2)c2ccc(OC(=O)C(C)(C)C)cc2)cc1 here?
Answer: The growth inhibition was 1%.

Question: With CCCCCCCCCCCCCCCCSC(=NC)NC as the compound, how does the growth inhibition read?
Answer: Its growth inhibition is 98% (active).

Question: With N#Cc1ccc(Oc2nc3ccccc3nc2-c2ccccc2)cc1 as the compound, how does the growth inhibition read?
Answer: Its growth inhibition is 27%.

Question: With Cc1ccc2c(c1)nc1n2C(N)=Nc2ccccc2S1 as the compound, how does the growth inhibition read?
Answer: The growth inhibition was 40%.

Question: For COc1cc(NCc2ccc3nc(-c4ccccc4)c(N)nc3c2)cc(OC)c1OC, which growth inhibition is on record?
Answer: The growth inhibition was 5%.

Question: For O=C(OCCC1CCCCC1)c1cc([N+](=O)[O-])cc([N+](=O)[O-])c1, which growth inhibition is on record?
Answer: The growth inhibition was 86% (active).
